# Source: PubChem BioAssay
# hERG WT inh = qHTS for Inhibitors of KCHN2 3.1: Wildtype qHTS; Voltage-gated inwardly rectifying potassium channel KCNH2 (Homo sapiens), Q12809; U2OS, BacMam KCNH2, thallium flux FluxOr; active compounds read low; activity change, % at 1.84 µM; 0.37% of 340,000 active; AID 720551, 2013;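 active means maximum activity change below -70%; inconclusive means maximum activity change between -70% and -50%; inactive means maximum activity change above -50%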; further: on the % scale 0 is the no-effect control and ±100 the full control effect
#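 U2OS cells were transduced with wild-type KCNH2 virus (2.03 x 10^8 / mL) for 4 h at room temperature, then cultured overnight at 37 C. Thallium flux was read with FluxOr dye. Rate constants were normalized to DMSO controls.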
# ALOX12 inh = Primary qHTS assay for inhibitors of human arachidonate 12S-lipoxygenase (ALOX12): Round 2. purified 12hLO, xylenol orange hydroperoxide absorbance. AID 1671190, 2021. Potency, µM (titrated, usually from 108 µM), for the others: at the top dose activity change, negative = inhibition, most hits filed as inhibitors. 1.1% of 580,000 active; further: potency means the concentration at half of the fitted maximal effect; on the % scale 0 is the no-effect control and ±100 the full control effect
#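 Hydroperoxide product was detected by ferrous iron/xylenol orange as the 573 to 405 nm absorbance ratio. Arachidonic acid at 40 uM (final) was turned over for 30 min at room temperature by 150 nM human 12hLO, pH 7.0 Hepes buffer, after 15 min compound preincubation.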
# ClpP mod = qHTS Assay for Activators of ClpP; 1.9% of 340,000 active; ATP-dependent Clp protease proteolytic subunit (Bacillus subtilis (strain 168)), P80244; purified B. subtilis ClpP, FRET peptide cleavage, 20 min; Potency, µM (series often up to 57.5 µM), without a hit: at the top dose activity change, negative = active; AID 651965, 2013; active means well fitted falling curve with a large enough effect; inconclusive means small, poorly fitted or top-dose-only effect; inactive means no such curve, though single readings can be large or run the other way; further: potency means the concentration at half of the fitted maximal effect; the source files actives as falling curves though it sought activators and does not explain the sign; nearly all actives have a fitted effect of over 65% in size
#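 ClpP 10 microg/mL final, pH 8 Tris/KCl buffer with BSA, glycerol, Tween-20; compound pinned in; FRET-FV substrate; RT 20 min; Ex320/Em430; ΔFRET vs ADEP 5.8 microM, DMSO, no enzyme.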
# LDHA block = qHTS assay for inhibitors of human lactate dehydrogenase. activity change, % (values are at about 110 or 230 µM). 0.15% of 480,000 active. purified LDHA, NADH/diaphorase-resazurin fluorescence; active compounds read low; in the data active means activity change below about -30%; inconclusive means mostly about -25% to -30%;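 further: plate controls were DMSO wells for no effect and wells without enzyme for full effect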
#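 Remaining NADH was detected by diaphorase (0.133 mg/mL) converting 37 µM resazurin to fluorescent resorufin, read at 0 and 20 minutes. The preceding 5-minute room-temperature reaction used 2 nM LDHA, 0.2 mM sodium pyruvate and 0.06 mM NADH at pH 7.4.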
# KCNH2 3.1 block = qHTS for Inhibitors of KCHN2 3.1: Mutant qHTS; activity change, % (tested at about 1.8 µM); AID 720553, 2013; 0.95% of 340,000 active; U2OS KCNH2 3.1, thallium flux FluxOr; active compounds read low;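 active means maximum activity change below -70%; inconclusive means maximum activity change from -70% to -50%; inactive means maximum activity change above -50%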;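 further: thallium influx rate constant from kinetic fluorescence after stimulation buffer; on the % scale 0 is the no-effect control and ±100 the full control effect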
#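 We transduce U2OS cells with the mutant 3.1 virus, culture them overnight, load FluxOr with Red40 quencher for 45 min, then add stimulation buffer and read kinetically for 2 min to derive a normalized rate constant.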
# Chronic BCR inh = qHTS Assay to Find Inhibitors of Chronic Active B-Cell Receptor Signaling. ABC-DLBCL IkBa-CBG/CBR reporter, luminescence ratio, 4 h. Potency, µM (top dose mostly 46.1 µM), without a hit: top-dose activity change, negative = inhibition, usual class: inhibitors. 0.05% of 340,000 active; active means well fitted inhibition curve with a large enough effect in the signal ratio, with a control signal flat, not every such curve was filed as active; inconclusive means small, poorly fitted or top-dose-only effect, or effect the other way, or a change in a side signal; the % refers to the signal ratio;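 further: potency means the concentration at half of the fitted maximal effect; plate controls were basal doxycycline-induced cells for no effect and cells given 10 µM MG132 for full effect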
#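 Cell line TMD8 (human ABC DLBCL), stably expressing tet-inducible CBG68-IkBa fusion and CBR; IMDM/0.5% FBS; cpd up to 46 uM; dox induction, 4 h, 37C/5% CO2; dual luminescence; green/red ratio; MG132 control.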
# ClpP inh valid = qHTS Assay for Activators of ClpP: Hit Validation of Inhibitors | purified B. subtilis ClpP, FRET-FV substrate cleavage, 20 min | Potency, µM (top dose mostly 57.5 µM), for inactives: at the highest dose activity change, negative = inhibition, actives largely listed as inhibitors | shares compounds with ClpP mod | AID 743245, 2014 | 40% of 470 active; further: potency means the concentration at half of the fitted maximal effect; on the % scale 0 is the no-effect control and ±100 the full control effect; nearly all actives have a fitted effect of over 70% in size
# Starred values were filed as active, the others as inactive; ? = inconclusive; / = no result shown; [ ] = remark or other dose. Sampled rows, rich in hits. Any-hit rate of the full collection: about 3%. Unless noted, the call rests on the fitted dose curve; in most records, active means well fitted curve in the direction sought with a large enough effect; inconclusive means small, poorly fitted or top-dose-only effect, or another doubt; inactive means no such curve, though single readings can be large; an effect the other way counts as inactive or inconclusive.
SMILES,hERG WT inh,ALOX12 inh,ClpP mod,LDHA block,KCNH2 3.1 block,Chronic BCR inh,ClpP inh valid
COc1cccc(C2C(C(=O)Nc3nc4ccccc4s3)=C(C)NC3=C2C(=O)CC(C)(C)C3)c1OC (stereo not drawn),1,?,383%,-3,-5,3%,8.6µM*
Cn1c(-c2ccc(CN3CCCCC3)o2)nc2ccccc21,7,0%,3.5µM*,-2,1,7%,17µM*
Cc1c(C(=O)C(=O)Nc2ccc(C(C)C)cc2)c2ccccc2n1C,/,?,/,3,/,/,/
CCOc1cc(CN2CCCC(C(=O)c3cccc(C(F)(F)F)c3)C2)ccc1O (stereo not drawn),43,-11%,/,-5,-47,?,/
CSc1nsc(SCC(=O)Nc2ccc(Br)cn2)n1,-5,0%,68%,0,?,?,0%
COc1ccccc1C(=O)Oc1ccc(Cl)cc1C(=O)/C=C/c1ccc(F)cc1,/,-16%,/,8,/,/,/
CC1(C)Cc2nc3oc4c(NCc5ccccc5)ncnc4c3cc2CO1,-1,0%,2.8µM*,-12,-2,-8%,9.7µM*
Cc1cccc(NS(=O)(=O)c2cccc(C(=O)NCC(c3ccco3)N3CCCCC3)c2)c1 (stereo not drawn),13,-22%,3.2µM*,-4,-7,5%,-2%
CC1=C(c2ccc(C)c(C)c2)S(=O)(=O)N(Cc2ccc(C(=O)NCc3cccc(C)c3)cc2)C1=O,/,-11%,10µM*,-11,/,/,15µM*
COc1ccc(NC(=O)c2ccco2)cc1NC(=O)COc1cc(C)ccc1C(C)C,/,-19%,49%,1,/,/,2%
c1cncc(-c2nnc(-c3cccs3)o2)c1,6,6%,8.9µM*,-2,-24,-2%,19µM*
Cc1ccc(/C=C/c2nc3ccccc3n2S(=O)(=O)c2cccc(Cl)c2)cc1,/,-18%,10µM*,-5,/,?,?
CCCCOc1cccc(C(=O)NC(=S)Nc2cccc(C(F)(F)F)c2)c1,-9,32µM*,1%,0,-9,-9%,/
CCOc1ccccc1CNC(=O)c1cnc2sc(N3CCCCCC3)nn2c1=O,/,-9%,3.2µM*,-10,/,/,-5%
CC(C)C(=O)NC(C)c1ccc(Cl)cc1Cl (stereo not drawn),/,-6%,/,1,/,/,/
N#CC1(C(=O)Nc2ccc(Br)cc2)CCCC1,/,?,/,-2,/,/,/
CCOc1ccc(CNC(=O)c2cc3oc4ccccc4c3n2C)cc1,-27,-25%,6.3µM*,-3,-6,?,-20%
Cc1nc2nc(SCC(=O)c3ccc(F)cc3)[nH]c2cc1Br,/,0%,/,4,/,/,/
Cc1ccc(O)c(C(=O)N(C)Cc2ccc(Cl)cc2Cl)c1,/,?,/,-11,/,/,/
CC1(C(=O)N(CC(=O)NC2CCCC2)Cc2ccco2)CC(=O)N=C2C=CC=CN21 (stereo not drawn),3,2%,3.2µM*,-1,-4,3%,17µM*
O=C(CCn1nnc2ccccc21)N1CCN(c2ccccc2)CC1,-9,-23%,60%,-9,-7,0%,-1%
Cc1cc(/C=C(/C#N)C(N)=O)c(C)cc1/C=C(/C#N)C(N)=O,/,?,/,0,/,/,/
